Experimental data as given in PubChem BioAssay AID1159580 (chemical genetic matrix, 2015).
The whole screen tested about 5,500 compounds, of which about 2,000 (36%) were called active. About 18% were inconclusive and are not listed. Cut-off read from the data, not from the text of the source: active = normalized growth mostly below about 0.91 (no sharp cut-off); inconclusive = no clear call, values can overlap the other calls; inactive = mostly above about 0.92. This is one part of the list.

Assay: chemical genetic growth profiling, strain panel (AID 1159580);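 note: tested at 20 µM; growth read once vehicle control cultures reached saturation at 30 °C; 1 = growth at the plate median or of vehicle wells; lower values mean less growth of the strain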
Details: growth OD

Measured: normalized growth

c1ccc2c(c1)-c1cccc3cccc-2c13
active: S. cerevisiae deletion strains, locus YAL013W, strain DEP1, stronger effect = lower value 0.897 | S. cerevisiae deletion strains, locus YBR229C, strain ROT2, stronger effect = lower value 0.873 | S. cerevisiae deletion strains, locus YCL061C, strain MRC1, stronger effect = lower value 0.876 | S. cerevisiae deletion strains, locus YDL134C, strain PPH21, stronger effect = lower value 0.873 | S. cerevisiae deletion strains, locus YEL061C, strain CIN8, stronger effect = lower value 0.787 | S. cerevisiae deletion strains, locus YGR078C, strain PAC10, stronger effect = lower value 0.855 | S. cerevisiae deletion strains, locus YHR030C, strain SLT2, stronger effect = lower value 0.34 | S. cerevisiae deletion strains, locus YHR087W, strain rtc3, stronger effect = lower value 0.826 | S. cerevisiae deletion strains, locus YJR075W, strain HOC1, stronger effect = lower value 0.771 | S. cerevisiae deletion strains, locus YKL190W, strain CNB1, stronger effect = lower value 0.767 | S. cerevisiae deletion strains, locus YLR039C, strain RIC1, stronger effect = lower value 0.363 | S. cerevisiae deletion strains, locus YLR058C, strain SHM2 (second series), stronger effect = lower value 0.923 | S. cerevisiae deletion strains, locus YLR085C, strain ARP6, stronger effect = lower value 0.318 | S. cerevisiae deletion strains, locus YLR262C, strain YPT6, stronger effect = lower value 0.313 | S. cerevisiae deletion strains, locus YML094W, strain GIM5, stronger effect = lower value 0.757 | S. cerevisiae deletion strains, locus YMR307W, strain GAS1, stronger effect = lower value 0.428 | S. cerevisiae deletion strains, locus YNL153C, strain GIM3, stronger effect = lower value 0.906 | S. cerevisiae deletion strains, locus YNL298W, strain CLA4 (second series), stronger effect = lower value 0.694 | S. cerevisiae deletion strains, locus YNL322C, strain KRE1, stronger effect = lower value 0.932 | S. cerevisiae deletion strains, locus YNR030W, strain Alg12, stronger effect = lower value 0.721 | S. cerevisiae deletion strains, locus YPL055C, strain LGE1, stronger effect = lower value 0.666 | S. cerevisiae deletion strains, locus YPL241C, strain CIN2, stronger effect = lower value 0.648 | S. cerevisiae deletion strains, locus YPR135W, strain CTF4, stronger effect = lower value 0.483 | S. cerevisiae strains, strain wild type, stronger effect = lower value 0.863
inactive: S. cerevisiae deletion strains, locus YDL101C, strain DUN1, stronger effect = lower value 0.929 | S. cerevisiae deletion strains, locus YDR150W, strain NUM1, stronger effect = lower value 0.911 | S. cerevisiae deletion strains, locus YJL187C, strain SWE1, stronger effect = lower value 0.939 | S. cerevisiae deletion strains, locus YJR043C, strain POL32, stronger effect = lower value 0.929 | S. cerevisiae deletion strains, locus YMR219W, strain ESC1, stronger effect = lower value 0.949 | S. cerevisiae deletion strains, locus YMR263W, strain SAP30, stronger effect = lower value 0.916 | S. cerevisiae deletion strains, locus YOL006C, strain TOP1, stronger effect = lower value 0.764
